# Measurements reported in PubChem BioAssay AID504332 (National Center for Advancing Translational Sciences (NCATS), 2011).
# The whole screen tested about 350,000 compounds, of which about 31,000 (8.9%) were called active. Another 15% or so got no clear call; they are omitted. This is one part of a sample in which actives are shown more often than they occur. Unmarked numbers belong to inactive results. Calls come from the whole dose curve; as a rule, active = well fitted inhibition curve with a large enough effect; inconclusive = small, poorly fitted or top-dose-only effect; inactive = no such curve, though single readings can be large or run the other way.
# Molecular target: Histone-lysine N-methyltransferase EHMT2 (Homo sapiens) (UniProt Q96KQ7)
# Assay: qHTS Assay for Inhibitors of Histone Lysine Methyltransferase G9a; note: nearly all actives have a fitted effect of over 75% in size
# Conditions: G9a H3K9 monomethylation, AlphaScreen, 2 h; series mostly up to 59 µM; activity, negative = inhibition: at the top concentration
# Outline: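 Methyltransferase reactions run at room temperature for 2 h (20 nM enzyme, 500 nM biotin-H3K9 peptide, 20 uM SAM) after a 15 min compound preincubation; product detected by AlphaScreen beads and anti-H3K9me1 antibody.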
# % is set by controls: 0 for no effect and ±100 for the full control effect; potency is the fitted concentration of half-maximal effect.
# Histone-lysine N-methyltransferase EHMT2 (Homo sapiens), sequence (Q96KQ7 913-1193 limits assumed): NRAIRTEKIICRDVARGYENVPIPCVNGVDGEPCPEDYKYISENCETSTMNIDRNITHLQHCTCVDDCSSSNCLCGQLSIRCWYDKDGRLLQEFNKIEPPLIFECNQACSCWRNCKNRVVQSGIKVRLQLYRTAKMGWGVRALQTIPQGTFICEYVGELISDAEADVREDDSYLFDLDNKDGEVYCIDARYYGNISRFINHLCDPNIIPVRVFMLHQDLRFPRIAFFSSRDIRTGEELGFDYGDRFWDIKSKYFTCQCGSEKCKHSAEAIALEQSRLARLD
Structure (SMILES),"activity, negative = inhibition",Potency
C[C@H](NC(=O)c1ccccc1)C(=O)OCC(=O)c1c[nH]c2ccccc12,-6.84%,–
CCOC(=O)C1=C(c2ccccc2)Nc2ncnn2C1c1ccc(Cl)cc1 (configuration not stated),-29.8%,–
COC(=O)Cn1cc(/C=C/[N+](=O)[O-])c2ccccc21,–,39.8 µM (active)
CCOc1ccc(N2CC(c3nc4ccccc4n3CCOc3ccc(OC)cc3)CC2=O)cc1 (configuration not stated),-48.9%,–
Cc1ccc(C)c(Cn2c(C(=O)O)c(CNCc3cccs3)c3ccccc32)c1,-1.51%,–
CC1(c2ccc(Cl)cc2)NC(=O)N(CC(=O)c2ccc3c(c2)OCO3)C1=O (configuration not stated),-7.79% [at 102 µM],–
COc1ccc(CNC(=O)COCc2cc(-c3cccs3)on2)cc1OC,-9.69%,–
CCOC(=O)c1ccc(N2C(=O)c3n[nH]c(C)c3C2c2ccc(O)c(OC)c2)cc1 (configuration not stated),-17.4%,–
COCCNC(=S)Nc1cc(S(=O)(=O)N2CCOCC2)ccc1N1CCCCC1,–,2 µM (active)
CC(OC(=O)CCC(=O)c1ccccc1)C(=O)Nc1ccc(F)cc1 (configuration not stated),-46%,–
CCOC(=O)C1=C(C)Nc2sc(C(=O)c3ccc(Br)cc3)c(N)c2C1c1ccc(C(=O)OC)cc1 (configuration not stated),0.599% [at 12.7 µM],–
O=C(NCCCN1CCCC1=O)c1ccc(S(=O)(=O)Nc2ccccc2)cc1,7.97%,–
COc1cc(NC(=O)c2cc(C3CC3)nc3c2c(C)nn3-c2ccccc2)cc(OC)c1,5.19%,–
Cc1ccc(-c2csc(NC(=O)C3=COCCO3)n2)cc1C,–,56.2 µM (active)
Cc1cc(/C=C(/C#N)C(=O)Nc2ccc(Cl)cc2)c(C)n1-c1cccnc1,23.3%,–
CCOC(=O)c1[nH]c2ccccc2c1N=C(C)N(CC)CC,23.3%,–
COc1ccc(CN2CCCC(C(=O)N3CCCCC3)C2)cc1 (configuration not stated),–,11.2 µM (active)
COc1ccc(F)cc1C(=O)COC(=O)c1n[nH]c(=O)c2ccccc12,0.826%,–
CC(C)N(Cc1ccccc1)C(=O)COC(=O)c1ccccc1SCC(=O)N1CCCC1,-46.5% [at 0.501 µM],–
O=C(Nc1ccccc1N1CCCC1)c1ccc2ccccc2c1,–,44.7 µM (active)
CCCc1ccc(C(=O)COC(=O)CN2C(=O)NC3(CCCCC3C)C2=O)cc1 (configuration not stated),-4.43% [at 12.7 µM],–

Structure (SMILES),"activity, negative = inhibition",Potency
Cc1ccc(CSCC(=O)N(C)CC(=O)Nc2ccc(C)cc2)cc1,-0.261% [at 102 µM],–
O=S(=O)(c1ccc(SCc2ccc(Br)cc2)nc1)N1CCOCC1,-2.71% [at 12.7 µM],–
Cc1ccc2cc(C#N)c(SCC(=O)NCC3CCCO3)nc2c1C (configuration not stated),-4.15% [at 102 µM],–
CCOc1ccc(N(C)S(=O)(=O)c2cc(-c3cnc(C)o3)ccc2OC)cc1,4.14%,–
Cc1ccc(NC(=O)COC(=O)CCc2nc3ccccc3n2-c2ccccc2)c(C)c1,19.1%,–
Cc1ccc(CNC(=O)CCC(=O)N2Cc3ccccc3Oc3ncccc32)cc1,-18.3%,–
Oc1ccccc1C1=NN(c2ccccc2)C(c2ccccc2)C1 (configuration not stated),99% [at 102 µM],–
Cc1ccc(NC(=O)C(Cc2ccccc2)NS(=O)(=O)c2ccc3c(c2)oc(=O)n3C)cc1C (configuration not stated),11.1%,–
O=C(c1ccncc1)N1CCN(S(=O)(=O)c2cc(C(F)(F)F)cc(C(F)(F)F)c2)CC1,-49.9%,–
CCCCc1ccc(NC(=O)CN2C(=O)NC(Cc3ccccc3)C2=O)cc1 (configuration not stated),4% [at 102 µM],–
O=C(CN1CCN(c2ccccc2O)CC1)NC(=O)NCc1ccccc1,-1.41% [at 12.7 µM],–
COc1ccc(OC)c(-c2noc(N3CCN(c4cc(Cl)ccc4C)CC3)n2)c1,-5.88%,–
O=C(O[C@@H]1[C@H](Cc2ccccc2)NS(=O)(=O)[C@H]2C[C@@H]3C=C[C@]12O3)c1ccccc1Br,6.72% [at 0.501 µM],–
CCCc1[nH]nc2c1C(c1c(C)nn(-c3ccccc3)c1Cl)C(C#N)=C(N)O2 (configuration not stated),-26.6% [at 12.7 µM],–
O=C(c1cn(-c2ccccc2)nc1-c1cccnc1)N1CCCCC1,4.5% [at 102 µM],–
CC(C)c1ccc(C(=O)NCCCc2ccccc2)cc1,68.5%,–
CC(=O)N1c2ccc(S(=O)(=O)N3CCCC(C(=O)Nc4cccc(F)c4)C3)cc2CC1C (configuration not stated),-7.59% [at 12.7 µM],–
Cc1ccccc1NC(=O)CSc1nc2ccc(Nc3nc(N4CCOCC4)nc(N4CCOCC4)n3)cc2s1,1.18% [at 102 µM],–
COc1cccc(-n2c(N)cc(=O)nc2SCC(=O)Nc2cc(C)on2)c1,40% [at 102 µM],–
Cc1cc2ccccc2n2c(SCC(=O)N3CCN(C(=O)c4ccco4)CC3)nnc12,-25.7% [at 102 µM],–
Cc1nnc(SCC(=O)Nc2ccc(S(=O)(=O)Nc3ccc(Cl)nn3)cc2)s1,–,79.4 µM (active)

Structure (SMILES),"activity, negative = inhibition",Potency
Cc1oc2cc([N+](=O)[O-])c(O)c([N+](=O)[O-])c2c1C(=O)c1ccc(Br)cc1,–,17.8 µM (active)
O=C(CCn1c(=S)[nH]c2cc3c(cc2c1=O)OCO3)NCc1ccc(Cl)cc1,53.9%,–
CC(=O)Nc1cccc(NC(=O)CSc2nccn2Cc2ccc3c(c2)OCO3)c1,6.93%,–
Cc1cnc(C(=O)N2CCCC(C(=O)c3ccc(C(F)(F)F)cc3)C2)cn1 (configuration not stated),–,22.4 µM (active)
CCOC(=O)CSc1nc2ccc(C)cc2[nH]1,-14.7%,–
CCCN(CCC)C(=O)Cn1c(=O)n(-c2ccc(Cl)cc2)c(=O)c2c3c(sc21)CCCCC3,8.07%,–
Cc1ccn2cc(-c3nonc3C)cc2c1,–,10 µM (active)
CCS(=O)(=O)c1cc([N+](=O)[O-])c(Sc2ccccc2N)s1,–,1.12 µM (active)
O=C(CNC(=O)C(c1ccccc1)c1ccccc1)N/N=C\c1ccc2c(c1)OCO2,25.4%,–
CC(C)c1nnc(NC(=O)C2CC(=O)N(CCc3ccc(F)cc3)C2)s1 (configuration not stated),-20.7% [at 102 µM],–
CCn1c(=O)c(=O)n(CC)c2cc(N3CCCCC3)c(NC(=O)c3ccc(Cl)cc3)cc21,1.91% [at 12.7 µM],–
CN1C(=O)C[C@H](c2ccccc2)C1=O,-19.1% [at 12.7 µM],–
Nc1nc(SCc2cccc(Br)c2)n[nH]1,–,31.6 µM (active)
Cc1oc(-c2ccccc2)nc1Cn1c(SCc2cccc(C(F)(F)F)c2)nc2cccnc21,-29.7%,–
COc1ccc(-c2ocnc2C(=O)Nc2ccc3c(c2)CCC3)cc1,-7.46%,–
COc1ccc(-c2nc3ccccc3c(=O)n2CCc2ccc(O)cc2)cc1,12.4% [at 102 µM],–
COc1cc(CN2CCN(Cc3ccc(C)cc3)CC2)c([N+](=O)[O-])cc1OC,–,4.47 µM (active)
Cc1c(CNC(C)c2ccccc2)c(C(=O)O)c(C)n1Cc1c(F)cccc1Cl (configuration not stated),-5.36%,–
CC(=O)Nc1ccc(S(=O)(=O)N2CCn3cccc3C2C)cc1 (configuration not stated),-104% [at 12.7 µM],–
CC(NC(=O)CCc1cn(Cc2ccccc2Cl)c2ccccc12)c1ccccc1 (configuration not stated),-4.01%,–
